Data published in PubChem BioAssay AID1159580 (chemical genetic matrix, 2015).
“And” between values parts separate entries of the source, which are not always exact repeats. Equal entries are not always repeated. The campaign covered roughly 5,500 compounds. About 2,000 (36%) were called active. Not shown: some 18% with an inconclusive outcome. Cut-off read from the data, not from the text of the source: active = normalized growth mostly below about 0.91 (no sharp cut-off); inconclusive = no clear call, values can overlap the other calls; inactive = mostly above about 0.92. The list shows a part of the results.

Assay: chemical genetic growth profiling, strain panel (AID 1159580);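 note: tested at 20 µM; growth read once vehicle control cultures reached saturation at 30 °C; 1 = growth at the plate median or of vehicle wells; lower values mean less growth of the strain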
Settings: S. cerevisiae deletion strains, growth OD

Measured: normalized growth

COc1cccc2c1cc([N+](=O)[O-])c1c(C(=O)O)cc3c(c12)OCO3
inactive: locus YAL021C, strain ccr4, stronger effect = lower value 1.01 | locus YAL026C, strain drs2, stronger effect = lower value 1.02 | locus YAL030W, strain snc1, stronger effect = lower value 1.02 | locus YBL061C, strain skt5, stronger effect = lower value 1.02 | locus YBR009C, strain hhf1, stronger effect = lower value 1.03 | locus YBR021W, strain FUR4, stronger effect = lower value 0.991 | locus YBR023C, strain chs3, stronger effect = lower value 1.02 | locus YBR171W, strain sec66, stronger effect = lower value 1.05 | locus YBR229C, strain ROT2, stronger effect = lower value 1.01 | locus YBR231C, strain swc5, stronger effect = lower value 1.03 | locus YBR279W, strain paf1, stronger effect = lower value 1.02 | locus YCL011C, strain gbp2, stronger effect = lower value 1.03 | locus YCL016C, strain dcc1, stronger effect = lower value 1.02 | locus YCL029C, strain bik1, stronger effect = lower value 1.02 | locus YCL061C, strain MRC1, stronger effect = lower value 1.02 | locus YCL069W, strain vba3, stronger effect = lower value 1.02 | locus YCR088W, strain abp1, stronger effect = lower value 1.02 | locus YDL005C, strain med2, stronger effect = lower value 1.04 | locus YDL035C, strain GPR1, stronger effect = lower value 1.01 | locus YDL040C, strain nat1, stronger effect = lower value 1 | locus YDL074C, strain BRE1, stronger effect = lower value 1.04 | locus YDL101C, strain DUN1, stronger effect = lower value 1.03 | locus YDL134C, strain PPH21, stronger effect = lower value 1.01 | locus YDL185W, strain tfp1, stronger effect = lower value 1 | locus YDL192W, strain arf1, stronger effect = lower value 1.04 | locus YDR001C, strain nth1, stronger effect = lower value 1.02 | locus YDR069C, strain doa4, stronger effect = lower value 1.02 | locus YDR101C, strain arx1, stronger effect = lower value 1.03 | locus YDR137W, strain rgp1, stronger effect = lower value 1.03 | locus YDR150W, strain NUM1, stronger effect = lower value 1.02 | locus YDR159W, strain sac3, stronger effect = lower value 1.04 | locus YDR162C, strain NBP2, stronger effect = lower value 1.03 | locus YDR195W, strain ref2 1 | locus YDR297W, strain sur2, stronger effect = lower value 1.03 | locus YDR318W, strain mcm21, stronger effect = lower value 1.02 | locus YDR334W, strain swr1, stronger effect = lower value 1.02 | locus YDR335W, strain msn5, stronger effect = lower value 1.02 | locus YDR388W, stronger effect = lower value 1.02 | locus YDR392W, strain spt3, stronger effect = lower value 0.971 | locus YDR502C, strain sam2, stronger effect = lower value 1.01 | locus YEL003W, strain gim4, stronger effect = lower value 1.03 | locus YEL037C, strain rad23, stronger effect = lower value 1.02 | locus YEL061C, strain CIN8 (second series), stronger effect = lower value 1.02 | locus YEL061C, strain CIN8, stronger effect = lower value 1.01 | locus YER015W, strain faa2, stronger effect = lower value 1.02 | locus YER016W, strain bim1, stronger effect = lower value 1.02 | locus YER110C, stronger effect = lower value 1.01 | locus YER111C, strain swi4, stronger effect = lower value 1.03 | locus YER155C, strain BEM2 (second series), stronger effect = lower value 1.03 | locus YER155C, strain BEM2, stronger effect = lower value 1.01 | locus YER167W, strain BCK2, stronger effect = lower value 0.999 | locus YFR010W, strain ubp6, stronger effect = lower value 1.02 | locus YGL078C, strain dbp3, stronger effect = lower value 0.997 | locus YGL086W, strain mad1, stronger effect = lower value 1.03 | locus YGL167C, strain pmr1, stronger effect = lower value 1.04 | locus YGL173C, strain kem1, stronger effect = lower value 1.04 | locus YGL227W, strain vid30, stronger effect = lower value 1.02 | locus YGL240W, strain doc1, stronger effect = lower value 1.03 | locus YGL248W, strain PDE1, stronger effect = lower value 1.01 | locus YGL253W, strain hxk2, stronger effect = lower value 1.01 | locus YGR135W, strain pre9, stronger effect = lower value 0.994 | locus YGR229C, strain SMI1, stronger effect = lower value 1.02 | locus YGR252W, strain gcn5, stronger effect = lower value 0.906 | locus YHR013C, strain ard1, stronger effect = lower value 1.02 | locus YHR027C, strain rpn1, stronger effect = lower value 1.02 | locus YHR030C, strain SLT2, stronger effect = lower value 1.01 and 0.92 | locus YHR079C, strain IRE1 (second series), stronger effect = lower value 1.01 | locus YHR079C, strain IRE1, stronger effect = lower value 0.914 | locus YHR094C, strain hxt1, stronger effect = lower value 1.02 | locus YHR129C, strain ARP1, stronger effect = lower value 1.01 | locus YHR142W, strain chs7, stronger effect = lower value 1.01 | locus YHR200W, strain rpn10, stronger effect = lower value 1.02 | locus YIL066C, strain RNR3, stronger effect = lower value 1.02 | locus YIL073C, strain SPO22, stronger effect = lower value 1.03 | locus YIL125W, strain kgd1, stronger effect = lower value 0.995 | locus YIR030C, strain dcg1, stronger effect = lower value 1.02 | locus YJL092W, strain hpr5, stronger effect = lower value 1.02 | locus YJL095W, strain BCK1 (second series), stronger effect = lower value 1.01 | locus YJL095W, strain BCK1, stronger effect = lower value 1.04 and 0.987 | locus YJL115W, strain asf1, stronger effect = lower value 1.02 | locus YJL129C, strain trk1, stronger effect = lower value 1.03 | locus YJL134W, strain LCB3, stronger effect = lower value 1.02 | locus YJL154C, strain vps35, stronger effect = lower value 1.02 | locus YJL164C, strain tpk1, stronger effect = lower value 0.991 | locus YJL166W, strain qcr8, stronger effect = lower value 1.02 | locus YJL168C, strain set2, stronger effect = lower value 1.01 | locus YJL187C, strain SWE1 (second series), stronger effect = lower value 1.03 | locus YJL187C, strain SWE1, stronger effect = lower value 1.02 | locus YJR043C, strain POL32, stronger effect = lower value 1.01
